This note sets out measurements from PubChem BioAssay (EPA / NIEHS).

The source made the active and inactive calls. How the source made its calls: active means hit-call score of the fitted dose curve at least 0.9, where 1 is the maximum; inactive means score below 0.9.

Read-out in assay [1]: Cyclin Dependent Kinase Inhibitor 1A (CDKN1A), CDKN1A (gene 1026)
Nature of the assay: LTEA_HepaRG_CDKN1A: Life Technologies and Expression Analysis (LTEA) Assay for Cyclin Dependent Kinase Inhibitor 1A (CDKN1A) using HepaRG (AID 2283450). The conditions noted are these: mRNA level, 48 h; actives raise or lower the signal. In short, it runs like this: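 Differentiated HepaRG cells in serum-free induction medium, exposed 48 h in duplicate to eight half-log concentrations up to 100 uM in 0.5% DMSO. mRNA measured by TaqMan qRT-PCR, normalized to ACTB, GAPDH, POLR2A; bidirectional fit versus DMSO.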

Read-out in assay [2]: Cyclin D1 (CCND1), CCND1 (gene 595)
As to the kind of experiment: LTEA_HepaRG_CCND1: Life Technologies and Expression Analysis (LTEA) Assay for Cyclin D1 (CCND1) using HepaRG (AID 2283451).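 On AC50: TaqMan qRT-PCR transcript level normalised to ACTB GAPDH and POLR2A housekeeping genes.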 Conditions: mRNA level, 48 h; actives raise or lower the signal. In outline: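 Differentiated HepaRG cells exposed 48 h in serum-free induction medium to eight half-log concentrations from 100 uM top, 0.5% DMSO, duplicates. CCND1 mRNA measured by Fluidigm TaqMan qRT-PCR, normalised to ACTB, GAPDH, POLR2A; bidirectional fit.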

Read-out in assay [3]: flavin-containing dimethylaniline monooxygenases 3 (FMO3), FMO3 (gene 2328)
Nature of the assay: LTEA_HepaRG_FMO3: Life Technologies and Expression Analysis (LTEA) Assay for flavin-containing dimethylaniline monooxygenases 3 (FMO3) using HepaRG (AID 2283453).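 On AC50: FMO3 transcript by TaqMan qRT-PCR normalized to ACTB GAPDH and POLR2A.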 Conditions: mRNA level, 48 h; actives raise or lower the signal. In outline:
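HepaRG, 48 h exposure, 8-pt half-log series from 100 uM, 0.5% DMSO vehicle, duplicates; FMO3 transcript by Fluidigm TaqMan qRT-PCR, housekeeping-normalized; gain/loss fit vs DMSO.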

Read-out in assay [4]: Cytochrome P450 (CYP1A1), CYP1A1 (gene 1543)
As to the kind of experiment: LTEA_HepaRG_CYP1A1: Life Technologies and Expression Analysis (LTEA) Assay for Cytochrome P450 (CYP1A1) using HepaRG (AID 2283454). The conditions noted are these: mRNA level, 48 h; actives raise or lower the signal. In short, it runs like this: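 Differentiated human HepaRG cells, after 48 h plating, exposed in duplicate for 48 h in serum-free induction medium to 8 half-log concentrations up to 100 uM in 0.5% DMSO. CYP1A1 mRNA by qRT-PCR, normalized to ACTB/GAPDH/POLR2A; bidirectional fit versus DMSO.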

Read-out in assay [5]: CFLAR gene, CFLAR (gene 8837)
As to the kind of experiment: LTEA_HepaRG_CFLAR: Life Technologies and Expression Analysis (LTEA) Assay for CFLAR gene using HepaRG (AID 2283455). The conditions noted are these: mRNA level, 48 h; actives raise or lower the signal. In short, it runs like this:
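HepaRG cells were plated for 48 h, switched to serum-free induction medium, then exposed in duplicate for 48 h to 8 concentrations (top 100 uM, half-log steps, 0.5% DMSO). CFLAR mRNA was measured by qRT-PCR, normalized to ACTB, GAPDH and POLR2A.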

Read-out in assay [6]: Forkhead box O1 (FOXO1), FOXO1 (gene 2308)
As to the kind of experiment: LTEA_HepaRG_FOXO1: Life Technologies and Expression Analysis (LTEA) Assay for Forkhead box O1 (FOXO1) using HepaRG (AID 2283456). The conditions noted are these: mRNA level, 48 h; actives raise or lower the signal. In short, it runs like this:
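Differentiated human HepaRG cells in serum-free induction medium were exposed in duplicate for 48 h to eight half-log concentrations (top 100 uM, 0.5% DMSO). FOXO1 mRNA was measured by TaqMan qRT-PCR, normalised to ACTB, GAPDH and POLR2A, and fitted bidirectionally against DMSO.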

Read-out in assay [7]: growth arrest and DNA damage 45 (GADD45A), GADD45A (gene 1647)
Nature of the assay: LTEA_HepaRG_GADD45A: Life Technologies and Expression Analysis (LTEA) Assay for growth arrest and DNA damage 45 (GADD45A) using HepaRG (AID 2283458). Conditions: mRNA level, 48 h; actives raise or lower the signal. In short, it runs like this: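 Differentiated HepaRG cells were exposed in duplicate for 48 h in serum-free induction medium to 8-point half-log concentrations up to 100 uM in 0.5% DMSO. GADD45A mRNA was measured by TaqMan qRT-PCR, normalized to ACTB, GAPDH and POLR2A, with bidirectional fitting versus DMSO.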

Read-out in assay [8]: Forkhead box O3 (FOXO3), FOXO3 (gene 2309)
As to the kind of experiment: LTEA_HepaRG_FOXO3: Life Technologies and Expression Analysis (LTEA) Assay for Forkhead box O3 (FOXO3) using HepaRG (AID 2283459). Conditions: mRNA level, 48 h; actives raise or lower the signal. In short, it runs like this:
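Differentiated human HepaRG cells in serum-free induction medium were exposed in duplicate for 48 h to eight half-log concentrations up to 100 uM in 0.5% DMSO. FOXO3 mRNA was quantified by qRT-PCR, normalized to ACTB, GAPDH and POLR2A, with bidirectional fitting versus DMSO.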

Read-out in assay [9]: ABC Transporter (ABCB1), ABCB1 (gene 5243)
Nature of the assay: LTEA_HepaRG_ABCB1: Life Technologies and Expression Analysis (LTEA) Assay for ABC Transporter (ABCB1) using HepaRG (AID 2283460). The conditions noted are these: mRNA level, 48 h; actives raise or lower the signal. In short, it runs like this:
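Differentiated human HepaRG cells, plated 48 h then switched to serum-free induction medium, were exposed in duplicate to eight half-log concentrations up to 100 uM in 0.5% DMSO for 48 h. ABCB1 mRNA was measured by TaqMan qRT-PCR, normalized to ACTB/GAPDH/POLR2A.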

Read-out in assay [10]: ABC Transporter (ABCC3), ABCC3 (gene 8714)
Nature of the assay: LTEA_HepaRG_ABCC3: Life Technologies and Expression Analysis (LTEA) Assay for ABC Transporter (ABCC3) using HepaRG (AID 2283462). The conditions noted are these: mRNA level, 48 h; actives raise or lower the signal. In outline:
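Differentiated human HepaRG cells exposed 48 h in serum-free induction medium, 0.5% DMSO vehicle, 8-point half-log series to 100 uM in duplicate. ABCC3 mRNA by qRT-PCR, normalised to ACTB, GAPDH, POLR2A; bidirectional fit vs DMSO.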

Read-out in assay [11]: ABC Transporter (ABCB11), ABCB11 (gene 8647)
As to the kind of experiment: LTEA_HepaRG_ABCB11: Life Technologies and Expression Analysis (LTEA) Assay for ABC Transporter (ABCB11) using HepaRG (AID 2283463). The conditions noted are these: mRNA level, 48 h; actives raise or lower the signal. In outline:
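Differentiated human HepaRG cells were exposed for 48 h in serum-free induction medium to eight half-log concentrations up to 100 uM in 0.5% DMSO. ABCB11 mRNA was quantified by qRT-PCR, normalized to ACTB, GAPDH and POLR2A, and fitted bidirectionally versus DMSO.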

Read-out in assay [12]: ABC Transporter (ABCC2), ABCC2 (gene 1244)
As to the kind of experiment: LTEA_HepaRG_ABCC2: Life Technologies and Expression Analysis (LTEA) Assay for ABC Transporter (ABCC2) using HepaRG (AID 2283464). The conditions noted are these: mRNA level, 48 h; actives raise or lower the signal. In short, it runs like this: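 Differentiated HepaRG cells in serum-free induction medium exposed 48 h to eight half-log concentrations up to 100 uM, 0.5% DMSO, in duplicate. ABCC2 mRNA measured by qRT-PCR (TaqMan, Fluidigm), normalized to ACTB, GAPDH and POLR2A. Fitted in both directions against DMSO.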

Read-out in assay [13]: Broad substrate specificity ATP-binding cassette transporter ABCG2 (Homo sapiens) (UniProt Q9UNQ0)
As to the kind of experiment: LTEA_HepaRG_ABCG2: Life Technologies and Expression Analysis (LTEA) Assay for ABC Transporter (ABCG2) using HepaRG (AID 2283465). The conditions noted are these: mRNA level, 48 h; actives raise or lower the signal. In short, it runs like this:
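Differentiated HepaRG cells in serum-free induction medium were exposed for 48 h, in duplicate, to eight half-log concentrations up to 100 uM in 0.5% DMSO. ABCG2 mRNA was measured by TaqMan qRT-PCR, normalized to ACTB, GAPDH and POLR2A, and fitted bidirectionally versus DMSO.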

Read-out in assay [14]: ATP-citrate lyase (ACLY), ACLY (gene 47)
As to the kind of experiment: LTEA_HepaRG_ACLY: Life Technologies and Expression Analysis (LTEA) Assay for ATP-citrate lyase (ACLY) using HepaRG (AID 2283466). The conditions noted are these: mRNA level, 48 h; actives raise or lower the signal. In short, it runs like this:
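Differentiated human HepaRG cells in serum-free induction medium exposed 48 h, in duplicate, to eight half-log concentrations from 100 uM top in 0.5% DMSO; ACLY mRNA measured by qRT-PCR, normalized to ACTB, GAPDH, POLR2A, fitted bidirectionally versus DMSO.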

Read-out in assay [15]: Peroxisomal acyl-coenzyme A oxidase 1 (ACOX1) gene, ACOX1 (gene 51)
Nature of the assay: LTEA_HepaRG_ACOX1: Life Technologies and Expression Analysis (LTEA) Assay for Peroxisomal acyl-coenzyme A oxidase 1 (ACOX1) gene using HepaRG (AID 2283467). Conditions: mRNA level, 48 h; actives raise or lower the signal. In short, it runs like this: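 Differentiated human HepaRG cells were exposed in duplicate for 48 h in serum-free induction medium to eight half-log concentrations up to 100 uM in 0.5% DMSO. ACOX1 mRNA was then quantified by TaqMan qRT-PCR, normalized to ACTB, GAPDH and POLR2A.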

Read-out in assay [16]: Alkaline Phosphatase, Placental (ALPP) gene, ALPP (gene 250)
As to the kind of experiment: LTEA_HepaRG_ALPP: Life Technologies and Expression Analysis (LTEA) Assay for Alkaline Phosphatase, Placental (ALPP) gene using HepaRG (AID 2283468). The conditions noted are these: mRNA level, 48 h; actives raise or lower the signal. In outline:
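HepaRG cells plated 48 h, then exposed in duplicate for 48 h in serum-free induction medium to 8-point half-log series from 100 uM in 0.5% DMSO. ALPP mRNA by TaqMan qRT-PCR, normalized to ACTB/GAPDH/POLR2A; bidirectional fit versus DMSO.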

Assay [17] can be described thus: CEETOX_H295R_TESTO: CeeTox H295R High-throughput Steroidogenesis Assay for Testosterone (TESTO) (AID 2283457). Conditions: actives raise or lower the signal. In short, it runs like this:
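H295R adrenal cells, passage ≤10, exposed to chemicals for 48 h. Testosterone in medium measured by MTBE extraction and HPLC-MS/MS against a 7-point standard curve. Bidirectional fit versus DMSO; MTT viability checked in the same wells.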

Read-out in assay [18]: growth arrest and DNA damage 45 (GADD45B), GADD45B (gene 4616)
Nature of the assay: LTEA_HepaRG_GADD45B: Life Technologies and Expression Analysis (LTEA) Assay for growth arrest and DNA damage 45 (GADD45B) using HepaRG (AID 2283461). The conditions noted are these: mRNA level, 48 h; actives raise or lower the signal. In outline:
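Differentiated human HepaRG cells in serum-free induction medium exposed 48 h in duplicate to eight concentrations, top 100 uM, half-log steps, 0.5% DMSO. GADD45B mRNA by TaqMan qRT-PCR, normalized to ACTB, GAPDH, POLR2A; bidirectional fit versus DMSO.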

Read-out in assay [19]: Bcl-2 (BAD) gene, BAD (gene 572)
Nature of the assay: LTEA_HepaRG_BAD: Life Technologies and Expression Analysis (LTEA) Assay for Bcl-2 (BAD) gene using HepaRG (AID 2283469). The conditions noted are these: mRNA level, 48 h; actives raise or lower the signal. In outline:
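Differentiated human HepaRG cells in serum-free induction medium were exposed in duplicate for 48 h to eight concentrations (top 100 uM, half-log steps, 0.5% DMSO). BAD mRNA was quantified by qRT-PCR normalised to ACTB, GAPDH and POLR2A, with bidirectional fitting versus DMSO.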

Chain of Broad substrate specificity ATP-binding cassette transporter ABCG2 (Homo sapiens) (Q9UNQ0 whole entry, looked up): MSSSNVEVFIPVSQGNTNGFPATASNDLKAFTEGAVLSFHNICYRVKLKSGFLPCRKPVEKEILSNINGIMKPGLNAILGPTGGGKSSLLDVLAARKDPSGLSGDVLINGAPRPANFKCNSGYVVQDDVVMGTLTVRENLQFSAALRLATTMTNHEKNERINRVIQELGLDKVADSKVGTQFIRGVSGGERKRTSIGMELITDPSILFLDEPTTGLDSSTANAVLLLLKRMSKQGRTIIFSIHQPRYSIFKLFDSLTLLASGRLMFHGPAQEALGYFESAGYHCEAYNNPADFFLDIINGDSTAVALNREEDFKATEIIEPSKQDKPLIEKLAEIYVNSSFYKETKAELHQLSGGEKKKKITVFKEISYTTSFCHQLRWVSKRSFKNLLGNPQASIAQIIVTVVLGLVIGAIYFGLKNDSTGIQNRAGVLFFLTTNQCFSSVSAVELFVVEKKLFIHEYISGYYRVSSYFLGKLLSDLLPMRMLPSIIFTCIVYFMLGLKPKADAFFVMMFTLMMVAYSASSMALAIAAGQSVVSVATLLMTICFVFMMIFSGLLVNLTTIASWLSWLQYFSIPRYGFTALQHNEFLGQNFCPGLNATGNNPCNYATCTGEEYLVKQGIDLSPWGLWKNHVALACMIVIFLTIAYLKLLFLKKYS

Turning to `CC(=O)OCC(COC(C)=O)OC(C)=O`, the compound was called inactive in assay [1], in [2], in assay [3], in assay [5], in [6] and in [7]. In addition, the call in [8], in assay [9], in assay [10], in assay [11], in assay [12] and in assay [13] was inactive. Further, the result in [14], in assay [15] and in assay [16] was inactive. Besides, in assay [4], the AC50 is 12 µM (active).
Take `O=C1OC(c2ccc(O)cc2)(c2ccc(O)cc2)c2ccccc21`: the compound was called inactive in assay [1], in assay [17], in [7], in [9], in assay [18] and in [10]. Further, the outcome in assay [12], in assay [14] and in assay [19] was inactive. Moreover, the AC50 in [2] was 78.7 µM (active); in assay [3], 93.8 µM (active); in [4] it was 50 µM (active); in assay [5], 76.4 µM (active); in assay [6], 50 µM (active); in assay [8], 50 µM (active). The AC50 is 69.8 µM (active) in assay [11] and 79.2 µM (active) in assay [13].
